Source: PubChem BioAssay (NCI)
“And” between values parts separate entries of the source, which are not always exact repeats. Equal values may be shown once. The panel holds about 79,000 compounds, 15% with a hit somewhere; the sample as a whole holds those more often. No stated cut-off is given here; in the data, active means growth inhibition above about 70%; inactive means the rest.

How the values were obtained:
[1] = NCI Yeast Anticancer Drug Screen. Data for the rad50 strain (AID 155);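 further: 0% = growth of vehicle-only cultures of the same strain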; details: S. cerevisiae rad50 strain growth inhibition, active compounds read high; at 50.0 µM unless noted
In short: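 Growth of the mutant yeast was measured after compound exposure and referenced to vehicle-treated cultures.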

[2] = NCI Yeast Anticancer Drug Screen. Data for the mec2-1 strain (AID 157); details: S. cerevisiae mec2-1 strain, active compounds read high; at 50.0 µM unless noted
In short: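 Readout is yeast growth inhibition, normalised to vehicle-treated controls, in the mec2-1 strain exposed to compound.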

[3] = NCI Yeast Anticancer Drug Screen. Data for the sgs1 mgt1 strain (AID 161);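 further: 0% = growth of cultures given vehicle only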; details: S. cerevisiae sgs1 mgt1 strain, active compounds read high; at 50.0 µM unless noted
In short: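 This yeast growth screen uses a strain with defined DNA-repair lesions; compound-treated growth is compared with vehicle-treated growth.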

[4] = NCI Yeast Anticancer Drug Screen. Data for the cln2 rad14 strain (AID 165);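 further: 0% = growth equal to vehicle treated cultures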; details: S. cerevisiae cln2 rad14 strain, active compounds read high; at 50.0 µM unless noted
In short: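 Relative to vehicle controls, growth inhibition of compound-treated cln2 rad14 yeast was recorded.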

[5] = NCI Yeast Anticancer Drug Screen. Data for the bub3 strain (AID 167); details: S. cerevisiae bub3 mutant strain, active compounds read high; at 50.0 µM unless noted
In short: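 Whole-cell yeast assay. The mutant strain was incubated with compounds, and growth inhibition was determined by comparison with vehicle-treated cells.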

[6] = NCI Yeast Anticancer Drug Screen. Data for the mlh1 rad18 strain (AID 175); details: S. cerevisiae mlh1 rad18 strain growth inhibition, active compounds read high; at 50.0 µM unless noted
In short: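 Test agents were incubated with a yeast strain of defined genotype (DNA damage repair defect). Inhibition of growth was derived by comparison with vehicle-exposed cultures.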

Measured: growth inhibition

Cc1c(CC#N)cc(C)c2c3c([nH]c12)-c1ccccc1CC3
inactive: [1] 35.5% | [2] 35.2% | [3] 44% | [4] 11.8% | [5] 37.5% | [6] 18.9%

O=C1CC(c2ccccc2)n2c(nc3ccccc32)N1 (stereo unspecified)
inactive: [1] 5% | [2] 1.85% | [3] -18.1% | [4] -14.1% | [5] -15.4% | [6] -64.2%

CN(C)c1ccc(Cc2ccc(N(C)C)cc2N)cc1
inactive: [1] -0.85% | [2] 2.2% | [3] 2.75% | [4] 10.1% | [5] -25.2% | [6] -4.05%

CC(C)OC(=O)/C=C/CCCC1CCCCC1
inactive: [1] -10.5% | [2] 6.15% | [3] 7.95% | [4] 2.35% | [5] 18.7% | [6] -15.2%

O=[N+]([O-])C(C(Cl)=C(Cl)Cl)=C(N1CCOCC1)N1CCOCC1
inactive: [1] -25.2% | [2] -21.1% | [3] -19.1% | [4] -9.6% | [5] 5.1% | [6] 1.85%

Cc1ccc([N+](=O)[O-])cc1NC(=O)/C(=N/NC(=S)NN)C1SC(=S)NC1=O (stereo unspecified)
inactive: [1] 19.4% | [2] -12.1% | [3] 12.2% | [4] 20.9% | [5] -19.6% | [6] -8.75%

COc1ccc(C2=Nc3ccccc3N=C(SC)C2)cc1
inactive: [1] 42.2% | [2] -5.3% | [3] 51.1% | [4] 6.75% | [5] 53.7% | [6] 32.5%

O=C(CCC(=O)c1ccccc1)NCc1ccccc1
inactive: [1] 11.2% | [2] -6.2% | [3] 4.4% | [4] 5.55% | [5] 6.5% | [6] 2.1%

CCCCNC(=S)Nn1c(-c2ccccc2)nc2ccccc2c1=O
inactive: [1] 18.6% | [2] -43% | [3] -20.8% | [4] -37.5% | [5] -31.9% | [6] 0.9%

C=CCCCC1CCCNC1=S (stereo unspecified)
inactive: [1] 8.3% | [2] 6.1% | [3] 20.4% | [4] 12.6% | [5] 28.9% | [6] 20.9%

CCOc1ccc(N=Nc2c(-c3ccccc3)nn(C(=O)CC(=O)Nc3ccccc3Cl)c2-c2ccccc2)cc1
inactive: [1] 20.6% | [2] -8.2% | [3] 34.6% | [4] 3.5% | [5] 31% | [6] 18.7%

CCCC1SCC(=O)N1c1nncs1 (stereo unspecified)
inactive: [1] 6.5% | [2] 3.5% | [3] -23.2% | [4] -29.1% | [5] -8% | [6] -30.6%

O=C(c1ccccc1)c1ccc(O)cc1
inactive: [1] 3.5% | [2] 3.05% | [3] 21.4% | [4] 13.9% | [5] -1.75% | [6] 24.9%

O=C(OCC(OC(=O)c1ccccc1)C1OCOC2COCOC21)c1ccccc1 (stereo unspecified)
inactive: [1] 3.35% | [2] -1.3% | [3] -5.6% | [4] -24.2% | [5] 0.45% | [6] 11.4%

CCCCN(CCCC)C(=O)c1cccc(C)c1
inactive: [1] 13.7% | [2] 8.1% | [3] 4.1% | [4] -16.4% | [5] 53.2% | [6] 14.1%

Cc1nc2ccccc2c2ccc([N+](=O)[O-])cc12
inactive: [1] 13.5% | [2] 4.45% | [3] 0.25% | [4] -31.1% | [5] -4.6% | [6] 12.3%

O=[N+]([O-])c1cc(COc2ccc(Cl)c(Cl)c2)ccc1Cl
inactive: [1] 1.8% | [2] 30.3% | [3] 38.5% | [4] -0.95% | [5] 46.4% | [6] 35.8%

O=C(Cc1nc2ccccc2s1)C(=O)Nc1cccc(C(F)(F)F)c1
inactive: [1] -4.95% | [2] 8.75% | [3] -10.7% | [4] 7.95% | [5] 6.1% | [6] -6%

CCc1n[nH]c(=O)n1NC(=O)c1ccccc1C(=O)O
inactive: [1] 15.8% | [2] 11.8% | [3] 15.2% | [4] 20.6% | [5] 25.9% | [6] 16.2%

Cc1ncc(CO)c(CO)c1O
inactive: [1] 3.05% and -8.25% | [2] -2.95% and -14% | [3] -4.2% | [4] 2.4% | [5] 7% | [6] 45.8% and -5.65%

CCC(C)(C)NC(N)=O
inactive: [1] 13.1% | [2] 22.6% | [3] 8.55% | [4] -34.2% | [5] 8.55% | [6] 23.7%

CC(=O)N(C(C)=O)N1C(=O)CSC1=S
inactive: [1] -11.1% | [2] -35% | [3] -21.8% | [4] -3.4% | [5] 17.4% | [6] -7.2%

CC(C)(C)NC(=O)Nc1ccc2ccccc2c1
inactive: [1] -7.7% | [2] 3.95% | [3] -8.2% | [4] -68.5% | [5] -24.1% | [6] -11.3%

COc1ccc(/C(Cc2ccccc2)=N/Nc2ccc([N+](=O)[O-])c([N+](=O)[O-])c2)cc1
inactive: [1] 48.1% | [2] -8.15% | [3] 23.5% | [4] 6.35% | [5] 9.7% | [6] 20.1%

CC1(C)OC1CS(=O)c1ccccc1 (stereo unspecified)
inactive: [1] -6.1% | [2] -5.4% | [3] -14.5% | [4] -17.4% | [5] 5.5% | [6] -42.8%

CCCCSCC(N)CO (stereo unspecified)
inactive: [1] 9.05% | [2] 5.2% | [3] 10.7% | [4] -34.2% | [5] 0.55% | [6] 1.75%

O=C(O)CCCCCCCC(=O)O
inactive: [1] 15.4% | [2] -0.45% | [3] 16.9% | [4] -3.05% | [5] 5.5% | [6] 27.2%

O=C(Nc1nccs1)c1ccccc1F
inactive: [1] 3.8% | [2] -0.9% | [3] -12.2% | [4] -53.3% | [5] -8.45% | [6] -3.15%

NC1=NC(=O)/C(=C/c2ccccc2[N+](=O)[O-])C(N)=N1
inactive: [1] -26.9% | [2] -0.05% | [3] 10.8% | [4] 4.8% | [5] -5.6% | [6] 24.1%

CC1([N+](=O)[O-])COC(Cc2ccccc2)OC1 (stereo unspecified)
inactive: [1] -7.7% | [2] -4% | [3] -16.9% | [4] -17.3% | [5] -18% | [6] -5%

COCc1ccc2c(c1)C(O)NC(=O)O2 (stereo unspecified)
inactive: [1] 4.75% | [2] -4.05% | [3] 13.3% | [4] -28.2% | [5] -8.55% | [6] 16.1%

O=C(Oc1ccccc1)C(=O)Oc1ccccc1
inactive: [1] -20.6% | [2] -24.9% | [3] -8.75% | [4] -15.4% | [5] -0.1% | [6] 6.4%

Nc1ncnc2c1c(-c1ccc(Cl)cc1)cn2-c1ccc(I)cc1
inactive: [1] 2.45% | [2] 2.45% | [3] -17.2% | [4] -7.4% | [5] -1.1% | [6] 7%

C=CCOC(=O)C(C)OC(=O)CCC(=O)OC(C)C(=O)OCC=C (stereo unspecified)
inactive: [1] 5.35% | [2] 4.3% | [3] 4.35% | [4] 3.95% | [5] 6.15% | [6] 4.85%

CC(=O)CCOC(=O)c1cc([N+](=O)[O-])cc([N+](=O)[O-])c1
inactive: [1] 13.2% | [2] -4.1% | [3] 14.4% | [4] 2.6% | [5] 16.9% | [6] 3%

C#CCOc1ccc(C)cc1
inactive: [1] -0.55% | [2] 5.35% | [3] -7.05% | [4] 9.25% | [5] 2.55% | [6] -10.1%

Cc1cc(=O)[nH]c(NNC(C#N)c2cccc([N+](=O)[O-])c2)n1 (stereo unspecified)
inactive: [1] -18.5% | [2] -11.1% | [3] -31.1% | [4] -12.8% | [5] -7.4% | [6] -39.5%

CCCCOC(=O)C(C)OC(=O)C(C)Oc1cc(Cl)c(Cl)cc1Cl (stereo unspecified)
inactive: [1] -1.65% | [2] -3.95% | [3] 0.3% | [4] 16.9% | [5] 3.9% | [6] -0.8%

CCCCCCCCCCCCSCCSCCCCCCCCCCCC
inactive: [1] 9.85% | [2] 15.4% | [3] 4.9% | [4] -26.8% | [5] -29.4% | [6] 1.3%

CN(C)c1ccc(/C=C(\NC(=O)c2ccccc2)c2nc3ccccc3c(=O)o2)cc1
inactive: [1] 8.45% | [2] 10.3% | [3] 3.95% | [4] 11.5% | [5] -15.8% | [6] -9.3%

O=C(O)C1=CCCc2ccc3ccccc3c21
inactive: [1] 10.2% | [2] 6% | [3] 0.2% | [4] -20.4% | [5] -27.9% | [6] 6.25%
